Test system: Vero E6 infected with SARS-CoV-2
Experiment: inhibition of SARS-CoV-2 cytopathic effect; higher = more antiviral protection, active = above 15
Details: 48 h

Measured: inhibition of SARS-CoV-2 cytopathic effect

COc1ccsc1CNCC[C@@]1(c2ccccn2)CCOC2(CCCC2)C1
inactive: 1 nM -2.56% | 8.33 nM 3.9% | 100 nM 0.92% | 833.33 nM 1.29% | 10000 nM -0.28%

C=CC(C)(C)c1cc(/C=C/C(=O)c2ccc(O)cc2)c(OC)cc1O [licochalcone-A]
inactive: 1 nM -0.14% | 8.33 nM 0.43% | 100 nM -0.55% | 833.33 nM -9.62% | 10000 nM 8.6%

CC(C)n1c(=O)n(C(=O)N[C@H]2C[C@H]3CC[C@@H](C2)N3C)c2ccccc21
inactive: 1 nM 3% | 8.33 nM 1.63% | 100 nM -0.05% | 833.33 nM -0.36% | 10000 nM -2.53%

Cc1cc(-c2cc(O)ccc2Cl)cc2nnc(Nc3ccc(OCCN4CCCC4)cc3)nc12
inactive: 1 nM -1.19% | 8.33 nM 1.04% | 100 nM 4.54% | 833.33 nM -1.25% | 10000 nM -21.4%

COc1cc(/C=C/C(N)=O)cc(OC)c1OC [cintriamide]
inactive: 1 nM -2.6% | 8.33 nM 1.17% | 100 nM -4.56% | 833.33 nM 2.97% | 10000 nM 2.84%

CCN(CCO)CCCOc1ccc2c(Nc3cc(CC(=O)Nc4cccc(F)c4)[nH]n3)ncnc2c1 [barasertib-HQPA]
inactive: 1 nM -1.93% | 8.33 nM -0.82% | 100 nM -3.04% | 833.33 nM -4.18% | 10000 nM -5.49%

O=C(Nc1nc2ccc(NC(=O)C34CC5CC(CC(C5)C3)C4)cc2s1)c1ccccc1
inactive: 1 nM 1.55% | 8.33 nM 3.1% | 100 nM 0.95% | 833.33 nM 2.14% | 10000 nM -6.77%

N#CCC(=O)NN [cyacetacide]
inactive: 1 nM -3.1% | 8.33 nM 1.89% | 100 nM 6.23% | 833.33 nM 6.6% | 10000 nM 7.12%

CC(C)C[C@@H](N)C1(c2ccc(Cl)cc2)CCC1
inactive: 1 nM -0.06% | 8.33 nM -2.41% | 100 nM -2.87% | 833.33 nM -1.42% | 10000 nM -7.34%

O=C(Nc1ccccc1C(=O)Nc1ccc(CCO)cc1)c1ccc([N+](=O)[O-])cc1
inactive: 1 nM -0.75% | 8.33 nM 0.23% | 100 nM -1.82% | 833.33 nM -1.34% | 10000 nM -1.2%

— the supplement of paper PMC13380429
